Screens deposited in PubChem BioAssay by National Center for Advancing Translational Sciences (NCATS).
Most compounds without a hit are left out; they make up all but 8.1% or so of the library.
Epigenetic derep = Quantitative High-Throughput Screen for Regulators of Epigenetic Control. Potency, µM (titrated, usually from 53.9 µM), without a hit: at the highest dose GFP activation, hits mostly activators. AID 1865, 2009. murine LDR cells, GFP reporter derepression, 30 h. 280,000 tested, 0.2% active; further: % of control where 0% means no effect; nearly all actives have a fitted effect of over 60% in size
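Murine LDR cells bearing a silenced CMV-driven GFP reporter were exposed to compound for 30 h at 37 C. After PBS washes, GFP-positive cells (20-120 um objects) counted by laser-scanning microplate cytometry.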
PINK1 modulator = A Quantitative High throughput Screen to Identify Chemical Modulators of PINK1 Expression; PINK1 immunofluorescence, high-content cytometry, 24 h; Potency, µM (doses to about 76.6 µM), for the others: at the top dose activation (PINK1 increase), usual class: activators; 410,000 tested, 0.2% active; AID 624263, 2012; active means well fitted activation curve with a large enough effect; inconclusive means small, poorly fitted or top-dose-only effect; cell line not stated here; further: % of control where 0% means no effect; nearly all actives have a fitted effect of over 65% in size
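Measures PINK1 amount and localization on or inside mitochondria by immunofluorescence. Stable cells get compounds at 5 concentrations for 24 hours before fixation and staining; CCCP controls included.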
Sfp PPTase inh = qHTS Assay for Inhibitors of Bacillus subtilis Sfp phosphopantetheinyl transferase (PPTase); Biochemical Sfp PPTase activity, qHTS; Potency, µM, without a hit: largest response in the series, negative = inhibition, hits mostly inhibitors; 310,000 tested, 3.5% active; 4'-phosphopantetheinyl transferase ffp (Bacillus subtilis), Q9F4F7;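 further: the enzyme is Sfp with the accession as filed and its product quenches rhodamine fluorescence; 0% = enzyme reaction without inhibitor and -100% = no enzyme wells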
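Sfp 15 nM + cpd, 15 min RT; start w/ rhodamine-CoA 5 uM, BHQ-2-YbbR 12.5 uM (final); 50 mM Hepes pH 7.6, 10 mM MgCl2, 0.01% NP-40, 0.01% BSA; read 525/598 nm at 0 and 30 min.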
ClpP mod = qHTS Assay for Activators of ClpP. purified B. subtilis ClpP, FRET peptide cleavage, 20 min. ATP-dependent Clp protease proteolytic subunit (Bacillus subtilis (strain 168)), P80244. AID 651965, 2013. Potency, µM (titrated, usually from 57.5 µM), for the others: at the top dose activity change, negative = active. 340,000 tested, 1.9% active; active means well fitted falling curve with a large enough effect; inconclusive means small, poorly fitted or top-dose-only effect; inactive means no such curve, though single readings can be large or run the other way; further: the source files actives as falling curves though it sought activators and does not explain the sign; nearly all actives have a fitted effect of over 65% in size
Target sequence (P80244 whole entry, looked up): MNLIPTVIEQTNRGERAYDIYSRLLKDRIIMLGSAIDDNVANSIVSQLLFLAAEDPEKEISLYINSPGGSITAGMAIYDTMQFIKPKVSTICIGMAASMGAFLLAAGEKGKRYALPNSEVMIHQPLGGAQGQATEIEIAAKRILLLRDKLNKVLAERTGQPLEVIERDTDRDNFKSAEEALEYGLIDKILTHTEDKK
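FRET quenching reversal measured ClpP activation: 10 microg/mL B. subtilis ClpP at pH 8 with the FRET-FV decapeptide, read at 430 nm after 320 nm excitation. The 20-min minus 0-min signal was scaled between DMSO/no-enzyme wells and ADEP (5.8 microM final).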
RORgamma inh = qHTS for inhibitors of ROR gamma transcriptional activity; Drosophila S2 Gal4-RORgamma UAS-luciferase reporter, 20 h; Potency, µM (titrated, usually from 53.6 µM), without a hit: top-dose activity change, negative = inhibition, usual class: inhibitors; 310,000 tested, 5.4% active; further: on the % scale 0 is the no-effect control and ±100 the full control effect; nearly all actives have a fitted effect of over 60% in size
Target sequence (P51450 whole entry, looked up, the tested form may be a part): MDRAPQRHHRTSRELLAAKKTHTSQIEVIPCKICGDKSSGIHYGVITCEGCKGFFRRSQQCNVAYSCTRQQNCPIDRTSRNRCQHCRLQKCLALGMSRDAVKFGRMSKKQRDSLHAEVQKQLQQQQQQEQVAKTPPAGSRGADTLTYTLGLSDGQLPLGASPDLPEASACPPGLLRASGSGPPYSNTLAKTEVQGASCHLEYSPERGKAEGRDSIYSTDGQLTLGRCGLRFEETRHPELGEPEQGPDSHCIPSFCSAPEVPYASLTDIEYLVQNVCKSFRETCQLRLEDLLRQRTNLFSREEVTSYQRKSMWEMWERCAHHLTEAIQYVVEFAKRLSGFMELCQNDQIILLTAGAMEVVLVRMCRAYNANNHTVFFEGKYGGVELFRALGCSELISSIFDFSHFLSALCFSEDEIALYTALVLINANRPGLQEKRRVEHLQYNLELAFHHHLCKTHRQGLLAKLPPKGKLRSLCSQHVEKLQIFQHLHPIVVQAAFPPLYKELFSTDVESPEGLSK
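Stably transfected Drosophila Schneider cells are the test system, with ROR gamma fused to Gal4 and luciferase under UAS control; luminescence is read after 20 hr of 700 uM copper sulfate induction at ambient temperature.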
Gal4-VP16 FLuc = VP16 counterscreen qHTS for inhibitors of ROR gamma transcriptional activity; Drosophila S2 Gal4-VP16 UAS-luciferase, luminescence, 20 h; Potency, µM (doses to about 53.6 µM), without a hit: at the top dose activity, negative = inhibition, most hits filed as inhibitors; 310,000 tested, 3.5% active; AID 2546, 2010;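 further: Gal4-VP16 expression switched on by copper sulfate through the metallothionein promoter; on the % scale 0 is the no-effect control and ±100 the full control effect; nearly all actives have a fitted effect of over 50% in size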
Numbers without * were called inactive; ? = inconclusive; . = no result given; ! = a repeat was not active; [ ] = another dose, or the depositor's remark. Unless noted, the call rests on the fitted dose curve; in most records, active means well fitted curve in the direction sought with a large enough effect; inconclusive means small, poorly fitted or top-dose-only effect, or another doubt; inactive means no such curve, though single readings can be large; an effect the other way counts as inactive or inconclusive. Potency means the concentration at half of the fitted maximal effect.

SMILES | Epigenetic derep | PINK1 modulator | Sfp PPTase inh | ClpP mod | RORgamma inh | Gal4-VP16 FLuc
Cc1ccsc1C1NC(=O)c2c(sc3c2CCN(C)C3)N1 (stereo unspecified) | -0.2% | 2.0% | 4.8% | 3.8% | 26.5% | 5.3%
CC(C)N(Cc1ccccc1)C(=O)CC(=O)N(Cc1ccccc1)C(C)C | . | 0.4% | 9.1% | . | -16.0% | 3.6%
CCCCCCc1cc2cc(S(=O)(=O)c3ccc(F)c(Cl)c3)c(=O)oc2cc1O | -1.1% | 12.6µM* | -7.9% | 62.5% | ? | 3.98µM*
COc1ccccc1C1CN(CCNC(=O)c2sccc2Cl)Cc2ccccc2O1 (stereo unspecified) | . | -0.2% | . | . | . | .
COc1cccc(/C=N/Nc2cc(Cl)nc(C)n2)c1O | -1.1% | -1.9% | -1.7% | -6.3% | 0.501µM* | 2.82µM*
COc1ccccc1CNc1nc(-c2ccoc2)nc2ccccc12 | . | 0.6% | -4.4% | . | ? | ?
CCc1ccc(C2CC(=O)c3c([nH]c(C(=O)OC4CCCC4)c3C)C2)cc1 (stereo unspecified) | 2.7% | -1.0% | . | 1.0% | . | .
COC(=O)c1ccn(C(=O)c2ccc(Cl)cc2)n1 | -0.7% | 4.9%[38.3 µM] | -1.6% | 28.2µM* | 0.4% | -8.4%
O=C(c1ccco1)N1CCN(C(=O)c2cc(-c3ccccn3)nc3ccc(Cl)cc23)CC1 | ? | 0.7% | 15.8µM* | -3.3% | 5.7% | -3.4%
CCCCOc1ccc(C(=O)NNC(=S)NC(=O)CC)cc1 | 0.0% | 4.7% | -5.0% | -5.9% | -28.9% | ?
CCc1noc2nc(C)n(CC(=O)O)c(=O)c12 | -1.7% | -0.3% | . | 1.5% | . | .
COc1ccc(-c2cc(C(F)(F)F)n3nc(C(=O)Nc4sc5c(c4C(=O)OC(C)C)CCC(C)C5)cc3n2)cc1 (stereo unspecified) | -0.8% | 0.1% | . | -5.7% | . | .
COC/C=C/C1=CC2=CC(=O)C(C)(OC(=O)c3cnc4ccccc4n3)C(=O)C2=CN1c1ccc(CO)cc1 (stereo unspecified) | . | . | 56.2µM*! | . | -7.0% | -2.4%
COc1ccc(C(=O)[C@]2(C)C=C(c3ccc(OC)cc3)[C@H](C)C2)cc1 | 1.1% | . | 9.4% | . | -0.4% | 8.2%
Cc1ccc(NS(=O)(=O)c2ccc(Cl)c(C(=O)Nc3ccccc3-c3nc4ccccc4[nH]3)c2)cc1C | -2.5% | 18.6% | 18.0% | 35.5µM* | ? | -9.1%
CCOc1ccc(C(=O)NCCc2ccccc2)cc1 | -1.5% | 2.6%[38.3 µM] | 18.8% | -1.4% | 8.91µM* | 8.91µM*
CCOc1ccc(NC(=O)Cn2nc(CC)n3c(cc4sccc43)c2=O)cc1 | 0.8% | -0.8% | . | -0.1% | . | .
Cc1ccc2scc(N3CCN(c4ccccc4)CC3)c(=O)c2c1 | -1.7% | 1.2% | . | -15.5% | . | .
Cc1ccc(SCc2c(-c3ccccc3)nn(C)c2Cl)cc1 | 0.1% | 1.5% | -18.4% | -3.1% | 13.1% | 3.3%
CCn1c2ccccc2c2cc(CN3CCOc4ccc(C(O)c5cccnc5)cc4C3)ccc21 (stereo unspecified) | . | 1.3% | . | . | . | .
O=C(Nc1cc(F)ccc1F)C1COc2ccccc2C1 (stereo unspecified) | 5.1% | -1.1% | . | -1.9% | . | .
Cc1ccc(CNC(=O)CC(C)S(=O)(=O)c2ccc3c(c2)NC(=O)CS3)o1 (stereo unspecified) | . | 0.5% | 25.1µM* | -3.7% | -6.4% | -2.0%
O=C(CSc1ccccc1Cl)c1ccco1 | 0.3% | 2.3% | 5.5% | -2.4% | 13.8% | 9.9%
Cc1[nH]n(-c2ccccc2)c(=O)c1C(=O)Nc1ccccc1 | . | 2.2% | 6.6% | . | 8.2% | -10.6%
Cc1cc(NC(=O)CSc2nc(N)c(NC(=O)c3ccccc3F)c(=O)[nH]2)no1 | . | 8.0% | -12.7% | 15.8µM* | -3.4% | 4.1%
SMILES | Epigenetic derep | PINK1 modulator | Sfp PPTase inh | ClpP mod | RORgamma inh | Gal4-VP16 FLuc
COc1ccc(NC2CCN(C3CC(=O)N(c4ccc(F)c(Cl)c4)C3=O)CC2)cc1 (stereo unspecified) | 0.0% | 0.0% | -19.8% | 2.82µM* | -42.0% | -3.7%
Cc1ccc(C(=O)NC(=S)N(C)Cc2ccccc2)cc1 | . | 6.8% | . | 0.2% | . | .
O=C(O)c1ccccn1 | . | -0.3% | 25.1µM* | -0.2% | -1.7%[10 µM] | -1.6%
CCCCCNC(=O)c1cc2c(=O)n3ccccc3nc2n1C | 0.0% | 0.9% | . | 4.7% | . | .
CCc1ccc(C(=O)CSc2nc(-c3ccccc3)nc3c2CCCC3)cc1 | -1.3% | -3.6% | . | 0.9% | . | .
O=C(CN1CCN(c2ncccn2)CC1)Nc1ccccc1-n1cccc1 | 1.3% | . | 79.4µM* | -2.1% | 26.5% | ?
C=CCn1c(SCC(=O)NCc2ccco2)nc2sc3c(c2c1=O)CCCC3 | 4.4% | 9.1% | 26.4% | -20.2% | -6.4% | 5.4%
CC1CCCC(C)N1S(=O)(=O)c1ccc(Cl)cc1 (stereo unspecified) | . | 2.3% | 13.8% | . | -33.3% | 0.6%
O=C(c1ccco1)N(CCC(c1ccccc1)c1ccco1)Cc1ccco1 (stereo unspecified) | 1.0% | 1.2% | ? | -2.0% | 6.8% | ?
Cc1cc(S(=O)(=O)N2CCOCC2)ccc1OCC(=O)Nc1ccc(F)cc1 | . | 10.9% | 12.9% | 12.6µM* | 5.5% | -3.4%
Cc1ccc(NS(=O)(=O)c2cc(NC(=O)c3ccc4c(c3)NC(=O)CS4)ccc2Cl)c(C)c1 | 0.0% | 0.6% | 15.8µM* | -12.5% | ? | 0.9%
Cc1cc(C)n2cc(CSc3nnnn3C)nc2n1 | -1.0% | 2.9% | 5.1% | 25.1µM* | -12.0% | 15.5%
CC(C)CC(C(=O)Nc1oc(-c2ccco2)c(-c2ccco2)c1C#N)N1C(=O)c2ccccc2C1=O (stereo unspecified) | 2.3% | 0.0% | 39.8µM* | 0.3% | -14.9% | 0.5%
COc1ccccc1NC(=O)C1=C(C)Nc2nc3ccccc3n2C1c1cccc(Br)c1 (stereo unspecified) | -1.8% | 4.2% | . | ? | . | .
CC(C)CC(=O)Nc1ccc2oc(-c3ccncc3)nc2c1 | 2.2% | -0.7% | 17.8% | ? | 5.6% | 8.5%
CC1CCN(C(=O)COC(=O)c2n[nH]c3ccccc23)CC1 | 0.0% | 2.2% | 9.4% | 28.2µM* | 1.3% | -1.5%
Cc1occc1C(=O)N/N=C/C=C/c1ccccc1[N+](=O)[O-] | -3.5% | 0.3% | 2.4% | . | 11.2µM* | ?
O=C(O)c1ccc(CNc2ccccc2C(=O)O)cc1 | 0.0% | -1.6% | -8.2% | 31.6µM* | -21.9% | -12.2%
C=C(C)CNC(=S)N/N=C(\C)c1cccc(NC(C)=O)c1 | 1.1% | 2.1% | -5.6% | . | 10µM* | ?
